Experimental data as given in PubChem BioAssay (NCATS).
A number with no mark means an inactive call. Records with an inconclusive call do not appear. Calls of active or inactive are those of the source. Unless noted, calls follow the shape of the dose curve; as a rule, active = well fitted curve in either direction with a large enough effect (not every such curve was filed as active); inconclusive = small, poorly fitted or top-dose-only effect, or another doubt; inactive = flat fitted curve, though single readings scatter.

Columns and labels:
[1] = molecular target: Lysosomal acid glucosylceramidase (Homo sapiens) (UniProt P04062); assay: Glucocerebrosidase-p2 (AID 348; in the data active = potency below about 10 µM; also: potency is read from the fitted curve at half-maximal effect); settings: purified GBA, blue fluorogenic substrate, 40 min
Summary of the method: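 Compounds titrated from 0.6 nM upwards against 0.2 nM enzyme in pH 5.9 citric acid/KH2PO4, taurocholate, tween-20; blue fluorogenic substrate 80 uM, 40 min room temperature, stopped and read Ex 365/Em 440 for AC50.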

[2] = AP1 Signaling Pathway (AID 357); settings: ME-180 AP-1-bla reporter, EGF-induced, beta-lactamase ratio, 5 h; at 7.69 µM (top of the series) unless noted; also: % is scaled to controls: 0 for no effect and ±100 for the full control effect
Summary of the method: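 AP-1-bla ME-180 cells with beta-lactamase reporter under AP-1 response element, stimulated with EC50 EGF; compounds titrated, 5 hours at 37 degrees Celsius. CCF4 read at 460/530 nm ratio; positive and negative modulators judged by AC50.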

[3] = molecular target: Cytochrome P450 1A2 (Homo sapiens) (UniProt P05177); assay: p450-cyp1a2 (AID 410; calls by dose curve; also: potency is read from the fitted curve at half-maximal effect;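 as to activity change, negative = inhibition: -100% = full effect of reference inhibitor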); settings: recombinant CYP1A2, luciferin-ME demethylation, luminescence; series mostly up to 57 µM
Summary of the method: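 Human CYP1A2 (20nM) demethylated Luciferin-ME at its Km (100uM) in 100mM KPO4. After 10 min compound preincubation, NADPH regeneration ran the reaction 60 min at room temperature. Luciferin was read by luminescence, normalized to 57 uM furafylline.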

[4] = NFAT Signaling Pathway (AID 444); settings: Jurkat NFAT-bla M1, carbachol, beta-lactamase ratio, 5 h; at 7.69 µM (top of the series) unless noted;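 also: carbachol stimulus at about its EC50 of 1 µM final; % is scaled to controls: 0 for no effect and ±100 for the full control effect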
Summary of the method: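 Read-out: CCF4 FRET ratio (460 nm/530 nm) after 1 h RT dye loading, used for %activity and AC50 from titration series. Cells: Jurkat NFAT-β-lactamase/M1 line, treated with compound plus 1 uM carbachol for 5 h, 37 °C.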

[5] = Stat Signaling Pathway (AID 446); settings: ME-180 SIE beta-lactamase reporter, IL-6 stimulated, 5 h; at 7.69 µM (top of the series) unless noted;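 also: ME-180 cervical cancer cells given 40 pM IL-6 alongside compound; SIE-controlled beta-lactamase reporter measured as 460/530 nm FRET emission ratio; % is scaled to controls: 0 for no effect and ±100 for the full control effect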
Summary of the method: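 Reporter line: ME-180 cervical carcinoma, SIE-beta-lactamase. Treatment: compound with 40 pM IL-6, 5 hrs, 37 C, in low-serum OPTI-MEM with 10 mM HEPES pH 7.3. Detection: 460/530 nm fluorescence.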

[6] = molecular target: Glucocorticoid receptor (Homo sapiens) (UniProt P04150); assay: GR-EFC Redistribution (AID 451; calls by dose curve; also: potency is read from the fitted curve at half-maximal effect); settings: CHO-K1 GR-EFC translocation, beta-gal luminescence, 2 h
Summary of the method: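 Translocation of GR-ED fusion to nuclear EA restores b-gal, read by luminescence after 1 h room-temperature detection. Engineered CHO-K1 biosensor cells, 1,000/well, exposed 2 h at 37 C to titrations up to 46 uM final.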

[7] = molecular target: Mitogen-activated protein kinase 10 (Mus musculus) (UniProt Q61831); assay: JNK3 AlphaScreen Assay (AID 530); settings: JNK3 lysate, c-Jun phosphorylation; series mostly up to 57.1 µM;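 also: kinase came from lysate of stimulated human HepG2 cells; signal reports phosphorylation of biotinylated GST-cJun 1-79 at Ser73 with 10 µM ATP; % is scaled to controls: 0 for no effect and ±100 for the full control effect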
Summary of the method: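 Room-temperature AlphaScreen kinase assay; pre-activated HepG2 lysate as JNK3 source, biotin-GST-cJun(1-79) substrate, 10 uM ATP, compound 15 min preincubation.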

[8] = molecular target: Cytochrome P450 3A4 (Homo sapiens) (UniProt P08684); assay: qHTS Assay for Activators of Cytochrome P450 3A4 (AID 885; active = well fitted curve in the direction sought with a large enough effect; an effect the other way counts as inactive or inconclusive; also: nearly all actives have a fitted effect of over 65% in size); settings: recombinant CYP3A4, Luciferin-PPXE luminescence, 60 min; series mostly up to 57.1 µM
Summary of the method: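 Signal was normalized against complete inhibition by 57 uM ketoconazole. The reaction used 20nM CYP3A4 with 25uM Luciferin-PPXE, 10-min compound preincubation and a 60-min NADPH-supported step at RT.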

[9] = molecular target: Cytochrome P450 2C19 (Homo sapiens) (UniProt P33261); assay: qHTS Assay for Inhibitors and Substrates of Cytochrome P450 2C19 (AID 899; active = well fitted curve in the direction sought with a large enough effect; an effect the other way counts as inactive or inconclusive; also: potency is read from the fitted curve at half-maximal effect; nearly all actives have a fitted effect of over 60% in size); settings: recombinant CYP2C19, luciferin-H EGE luminescence; series mostly up to 57.1 µM
Summary of the method: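 5nM enzyme + 10uM Luciferin-H EGE (=KM), 50mM KPO4; cpd pin-transferred, 10 min 37C; NADPH regen, 60 min 37C; stopped w/ luciferin detection reagent, 20 min; luminescence. Normalized to 57uM ketoconazole (AC100).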

[10] = Primary qHTS for small molecule stabilizers of the endoplasmic reticulum resident proteome: Secreted ER Calcium Modulated Protein (SERCaMP) assay (AID 1508630; active = well fitted curve in the direction sought with a large enough effect; an effect the other way counts as inactive or inconclusive; also: % is scaled to controls: 0 for no effect and ±100 for the full control effect); settings: SH-SY5Y GLuc-SERCaMP (Gaussia luciferase released on ER calcium loss) secretion, thapsigargin, luminescence; series mostly up to 38.4 µM
Summary of the method: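 GLuc-SERCaMP-expressing SH-SY5Y cells, pretreated 16 h with compound, are challenged with thapsigargin to empty ER calcium stores; after 4 h, coelenterazine is added directly to the medium and luminescence is imaged.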

[11] = molecular target: Glucocorticoid receptor (Homo sapiens) (UniProt P04150); assay: GR-GFP Redistribution (AID 450;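 active = compounds whose dose series gives a full or clear partial fitted curve of increased nuclear translocation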; also: potency is read from the fitted curve at half-maximal effect); settings: U2OS GR-GFP nuclear translocation, laser cytometry, 2 h
[12] = molecular target: 3',5'-cyclic-AMP phosphodiesterase 4B (Homo sapiens) (UniProt Q07343); assay: qHTS Assay for Inhibitors of PDE-IV (AID 607; active = well fitted activation curve with a large enough effect in the main read-out, with a control signal flat, not every such curve was filed as active; also: % of control where 0% means no effect); settings: HEK293 ACTOne CNG channel cells, membrane potential fluorescence; series mostly up to 22.9 µM
Summary of the method: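 Cell-based read-out of cAMP via a modified cyclic nucleotide-gated channel and membrane potential dye (535/590 nm) in HEK293 cells expressing PDE4 endogenously. Compounds tested up to 22.9 uM final; 100 uM RO 20-1724 reference.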

[13] = Confirmation and Secondary Assay for Modulators of Hemoglobin Beta Chain Splicing at IVS2 654 locus (AID 910; active = well fitted curve in the direction sought with a large enough effect; an effect the other way counts as inactive or inconclusive;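 also: HeLa cells stably carrying EGFP split by mutant beta-globin IVS2-654 intron; per-well total GFP intensity by laser scanning cytometry after 2-day treatment; % of control where 0% means no effect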); settings: HeLa EGFP-654 splicing reporter, GFP fluorescence, 48 h; series mostly up to 38.3 µM
Summary of the method: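 Readout: per-well total peak green fluorescence (488 nm ex, 500–520 nm em) from objects 5–250 µm, reflecting correct splicing of an EGFP-654 reporter. Compounds were applied for 2 days at 37 °C to overnight-plated HeLa EGFP-654 cells; controls were DMSO and 500 nM IVS2-654 PNA.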

[14] = Confirmation and Secondary Assay for Modulators of Hemoglobin Beta Chain Splicing at IVS2 705 locus (AID 930; active = well fitted curve in the direction sought with a large enough effect; an effect the other way counts as inactive or inconclusive;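 also: HeLa cells stably expressing the EGFP-705 splicing reporter; GFP fluorescence per well restored by corrected splicing of the IVS2-705 intron in EGFP; % of control where 0% means no effect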); settings: HeLa EGFP-705 splicing reporter, GFP fluorescence, 48 h; series mostly up to 38.3 µM
Summary of the method: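 HeLa EGFP-705 reporter; 500 cells/well, o/n 37C 5% CO2; cpd 2 d; 488 ex/500-520 em laser scan; total peak GFP intensity/well. Ref: 500 nM […] antisense PNA.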

[15] = molecular target: Ubiquitin carboxyl-terminal hydrolase 1 (Homo sapiens) (UniProt O94782); assay: Inhibitors of USP1/UAF1: Pilot qHTS (AID 504865; active = well fitted curve in the direction sought with a large enough effect; an effect the other way counts as inactive or inconclusive;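 also: rhodamine fluorescence freed from ubiquitin-rhodamine substrate followed over time; top concentration of the series differs between compounds; % is scaled to controls: 0 for no effect and ±100 for the full control effect; nearly all actives have a fitted effect of over 35% in size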); settings: purified USP1/UAF1, Ub-rhodamine cleavage fluorescence; series mostly up to 54.9 µM
Summary of the method: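 In 50mM HEPES pH 7.8 containing 0.5mM EDTA, 1mM TCEP, 0.1 mg/ml BSA and 0.01% Tween-20, 1nM USP1/UAF1 is exposed to compound for 15 min, then Ub-Rho (150nM final) is added and fluorescence is read over time.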

[16] = molecular target: Cytochrome P450 3A4 (Homo sapiens) (UniProt P08684); assay: qHTS Assay for Inhibitors and Substrates of Cytochrome P450 3A4 (AID 884; active = well fitted curve in the direction sought with a large enough effect; an effect the other way counts as inactive or inconclusive; also: nearly all actives have a fitted effect of over 50% in size; also: potency is read from the fitted curve at half-maximal effect); settings: recombinant CYP3A4, Luciferin-PPXE luminescence; series mostly up to 57.1 µM
Summary of the method: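 20 nM human CYP3A4 with 25 uM Luciferin-PPXE (at KM) in 200 mM KPO4, preincubated 10 min with compound; NADPH regeneration started a 60 min RT reaction. Luciferin detected by luminescence, normalized to 57 uM ketoconazole as full inhibition.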

[17] = qHTS Assay for Identification of Small Molecule Agonists for Hypoxia Response Element Signaling Pathway (AID 914; active = well fitted activation curve with a large enough effect in the signal ratio, with a control signal flat, not every such curve was filed as active; the % refers to the signal ratio; also: potency is read from the fitted curve at half-maximal effect); settings: ME-180 (cervical carcinoma) HRE-bla reporter, beta-lactamase ratio, CoCl2, 17 h; activation: stronger effect = higher value
Summary of the method: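 Read-out: CCF4 FRET ratio of 460nm to 530nm emission (excitation 405nm) after 2.5 hours at room temperature, taken from HRE-bla ME-180 cells that had been exposed to compound and EC50 CoCl2 for 17 hours.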

Glucocorticoid receptor (Homo sapiens), sequence (P04150 whole entry, looked up, the tested form may be a part): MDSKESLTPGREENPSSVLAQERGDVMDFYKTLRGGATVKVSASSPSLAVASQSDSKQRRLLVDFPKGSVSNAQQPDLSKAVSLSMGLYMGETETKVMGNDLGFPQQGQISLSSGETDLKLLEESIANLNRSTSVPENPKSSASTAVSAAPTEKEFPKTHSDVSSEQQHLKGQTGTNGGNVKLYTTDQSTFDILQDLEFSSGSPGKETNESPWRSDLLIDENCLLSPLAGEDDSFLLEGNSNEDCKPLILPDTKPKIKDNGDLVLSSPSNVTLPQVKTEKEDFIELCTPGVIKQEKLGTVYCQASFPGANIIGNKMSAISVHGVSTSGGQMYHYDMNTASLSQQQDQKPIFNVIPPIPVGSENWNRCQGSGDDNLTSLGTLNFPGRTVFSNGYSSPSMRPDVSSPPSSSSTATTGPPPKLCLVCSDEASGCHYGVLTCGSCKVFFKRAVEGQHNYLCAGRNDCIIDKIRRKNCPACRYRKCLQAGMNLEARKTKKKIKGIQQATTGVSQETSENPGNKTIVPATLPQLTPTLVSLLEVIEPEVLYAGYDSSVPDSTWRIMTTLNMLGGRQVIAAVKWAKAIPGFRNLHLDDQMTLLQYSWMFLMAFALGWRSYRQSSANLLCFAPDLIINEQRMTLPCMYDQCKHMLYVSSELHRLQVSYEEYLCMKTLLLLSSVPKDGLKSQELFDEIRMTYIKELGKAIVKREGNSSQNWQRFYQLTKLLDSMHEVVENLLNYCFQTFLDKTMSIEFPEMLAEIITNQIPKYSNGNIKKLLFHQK
Cytochrome P450 3A4 (Homo sapiens), sequence (P08684 whole entry, looked up): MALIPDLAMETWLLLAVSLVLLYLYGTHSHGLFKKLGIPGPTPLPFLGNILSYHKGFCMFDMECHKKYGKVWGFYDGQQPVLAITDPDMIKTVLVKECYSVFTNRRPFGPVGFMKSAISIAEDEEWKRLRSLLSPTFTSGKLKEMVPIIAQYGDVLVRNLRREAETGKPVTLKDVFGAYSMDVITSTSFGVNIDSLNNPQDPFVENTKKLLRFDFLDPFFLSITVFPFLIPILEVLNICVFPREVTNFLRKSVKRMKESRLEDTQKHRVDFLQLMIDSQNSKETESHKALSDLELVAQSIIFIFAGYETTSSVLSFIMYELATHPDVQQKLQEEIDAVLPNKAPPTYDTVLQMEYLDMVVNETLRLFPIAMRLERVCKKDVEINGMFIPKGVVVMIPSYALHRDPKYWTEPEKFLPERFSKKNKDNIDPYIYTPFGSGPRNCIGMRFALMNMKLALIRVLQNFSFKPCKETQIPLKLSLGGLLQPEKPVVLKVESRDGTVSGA
Cytochrome P450 1A2 (Homo sapiens), sequence (P05177 whole entry, looked up): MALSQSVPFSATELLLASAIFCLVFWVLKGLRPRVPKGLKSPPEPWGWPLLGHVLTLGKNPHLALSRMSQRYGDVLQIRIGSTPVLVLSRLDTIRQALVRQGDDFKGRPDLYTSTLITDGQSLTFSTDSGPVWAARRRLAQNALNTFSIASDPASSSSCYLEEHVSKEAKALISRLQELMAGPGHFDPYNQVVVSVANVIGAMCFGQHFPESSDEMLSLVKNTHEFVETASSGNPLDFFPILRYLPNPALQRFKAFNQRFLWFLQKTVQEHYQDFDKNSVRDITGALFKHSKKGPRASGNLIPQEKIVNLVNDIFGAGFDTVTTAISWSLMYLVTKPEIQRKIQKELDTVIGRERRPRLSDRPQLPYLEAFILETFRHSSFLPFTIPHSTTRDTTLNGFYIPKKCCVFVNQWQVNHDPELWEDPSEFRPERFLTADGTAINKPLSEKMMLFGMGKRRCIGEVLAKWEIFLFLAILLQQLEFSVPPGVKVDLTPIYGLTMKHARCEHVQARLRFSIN
3',5'-cyclic-AMP phosphodiesterase 4B (Homo sapiens), sequence (Q07343 whole entry, looked up): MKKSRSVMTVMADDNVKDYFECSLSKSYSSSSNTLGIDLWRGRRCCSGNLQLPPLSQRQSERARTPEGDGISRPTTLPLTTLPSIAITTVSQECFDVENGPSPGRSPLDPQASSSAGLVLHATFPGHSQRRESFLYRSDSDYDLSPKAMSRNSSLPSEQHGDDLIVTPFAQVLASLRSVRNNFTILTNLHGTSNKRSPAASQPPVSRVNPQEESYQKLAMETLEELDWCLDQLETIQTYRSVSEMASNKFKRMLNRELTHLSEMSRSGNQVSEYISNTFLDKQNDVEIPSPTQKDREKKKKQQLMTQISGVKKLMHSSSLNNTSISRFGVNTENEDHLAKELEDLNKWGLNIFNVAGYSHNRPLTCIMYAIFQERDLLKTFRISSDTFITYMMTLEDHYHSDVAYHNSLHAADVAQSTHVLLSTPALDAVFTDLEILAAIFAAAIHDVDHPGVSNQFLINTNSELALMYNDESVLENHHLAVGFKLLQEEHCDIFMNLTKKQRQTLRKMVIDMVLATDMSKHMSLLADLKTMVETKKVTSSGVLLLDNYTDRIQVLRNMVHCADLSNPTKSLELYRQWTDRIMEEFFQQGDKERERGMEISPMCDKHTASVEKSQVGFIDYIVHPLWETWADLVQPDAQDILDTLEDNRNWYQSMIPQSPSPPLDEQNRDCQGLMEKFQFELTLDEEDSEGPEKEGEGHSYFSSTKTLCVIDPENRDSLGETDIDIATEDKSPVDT
Lysosomal acid glucosylceramidase (Homo sapiens), sequence (P04062 whole entry, looked up): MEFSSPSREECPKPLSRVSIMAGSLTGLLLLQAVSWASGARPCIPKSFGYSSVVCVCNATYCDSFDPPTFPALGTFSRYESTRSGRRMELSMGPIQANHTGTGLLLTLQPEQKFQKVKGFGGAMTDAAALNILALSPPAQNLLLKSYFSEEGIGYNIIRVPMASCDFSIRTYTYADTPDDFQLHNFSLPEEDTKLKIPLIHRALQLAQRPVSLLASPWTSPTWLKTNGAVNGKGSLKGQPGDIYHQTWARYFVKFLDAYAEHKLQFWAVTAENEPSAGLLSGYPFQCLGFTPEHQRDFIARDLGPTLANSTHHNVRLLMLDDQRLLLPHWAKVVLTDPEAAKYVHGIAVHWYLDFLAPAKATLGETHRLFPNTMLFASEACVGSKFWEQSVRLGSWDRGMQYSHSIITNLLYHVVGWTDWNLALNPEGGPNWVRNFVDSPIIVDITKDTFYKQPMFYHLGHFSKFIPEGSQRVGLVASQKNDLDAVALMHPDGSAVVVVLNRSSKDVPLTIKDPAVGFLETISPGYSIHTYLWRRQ
Ubiquitin carboxyl-terminal hydrolase 1 (Homo sapiens), sequence (O94782 whole entry, looked up): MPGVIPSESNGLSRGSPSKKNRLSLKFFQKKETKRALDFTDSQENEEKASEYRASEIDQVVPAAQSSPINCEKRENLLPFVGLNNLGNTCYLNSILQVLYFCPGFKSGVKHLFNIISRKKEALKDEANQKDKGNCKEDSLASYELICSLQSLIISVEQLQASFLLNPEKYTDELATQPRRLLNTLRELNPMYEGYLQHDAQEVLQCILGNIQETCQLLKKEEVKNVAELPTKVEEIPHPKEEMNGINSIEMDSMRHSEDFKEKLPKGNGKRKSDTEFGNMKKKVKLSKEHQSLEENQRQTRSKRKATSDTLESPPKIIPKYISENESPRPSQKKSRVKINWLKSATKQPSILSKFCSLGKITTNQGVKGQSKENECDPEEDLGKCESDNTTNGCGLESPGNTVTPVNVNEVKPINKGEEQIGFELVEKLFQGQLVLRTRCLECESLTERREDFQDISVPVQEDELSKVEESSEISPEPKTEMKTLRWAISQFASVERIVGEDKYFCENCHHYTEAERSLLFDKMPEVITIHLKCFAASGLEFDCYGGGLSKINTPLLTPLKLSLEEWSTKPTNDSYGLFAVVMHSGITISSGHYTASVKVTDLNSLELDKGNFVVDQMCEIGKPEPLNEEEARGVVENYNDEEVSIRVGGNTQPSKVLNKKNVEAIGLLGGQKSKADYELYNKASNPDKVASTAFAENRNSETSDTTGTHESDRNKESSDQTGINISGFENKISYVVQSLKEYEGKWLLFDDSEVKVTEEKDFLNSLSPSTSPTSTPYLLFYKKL
Cytochrome P450 2C19 (Homo sapiens), sequence (P33261 whole entry, looked up): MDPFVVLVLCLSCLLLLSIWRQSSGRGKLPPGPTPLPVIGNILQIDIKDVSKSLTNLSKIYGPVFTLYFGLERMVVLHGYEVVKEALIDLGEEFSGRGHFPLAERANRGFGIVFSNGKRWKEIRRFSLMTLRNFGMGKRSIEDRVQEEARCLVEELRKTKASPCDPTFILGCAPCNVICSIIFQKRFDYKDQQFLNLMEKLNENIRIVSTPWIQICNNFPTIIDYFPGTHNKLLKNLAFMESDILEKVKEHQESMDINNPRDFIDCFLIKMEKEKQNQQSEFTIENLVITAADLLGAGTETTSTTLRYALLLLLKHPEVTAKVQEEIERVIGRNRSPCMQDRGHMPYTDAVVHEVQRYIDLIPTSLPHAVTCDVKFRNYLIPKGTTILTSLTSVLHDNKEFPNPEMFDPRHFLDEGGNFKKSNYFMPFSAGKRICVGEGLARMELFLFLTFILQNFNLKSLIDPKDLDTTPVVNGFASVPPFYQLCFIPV

Row | Structure (SMILES) | Potency [1] [µM] | activity change, negative = inhibition [2] [%] | Potency [3] | activity change, negative = inhibition [4] [%] | activity, negative = inhibition [5] [%] | Potency [6] [µM] | Potency [7] | Potency [8] | Potency [9] | outcome [10] | Potency [11] [µM] | Potency [12] | Potency [13] | outcome [14] | Potency [15] | Potency [16] | Potency [17]
1 | O=C(Oc1ccccc1)N1CCC[C@@]2(CCN(c3ccccn3)C2)C1 | > 11.4 | 7.28 | 7.94 µM (active) | -24.6 | 9.87 | > 46 | inactive | inactive | 5.01 µM (active) | inactive | – | – | – | – | – | – | –
2 | Cc1cnc(CNc2nc(-c3ccc(C(=O)N(C)C)cc3)nc3ccccc23)cn1 | > 11.4 | -29.1 | 25.1 µM (active) | – | -7.91 | > 46 | inactive | inactive | – | inactive | > 46 | inactive | inactive | inactive | inactive | – | –
3 | CC(C)NC(=O)N1CCCC2(CCN(C(=O)c3csnn3)CC2)C1 | > 11.4 | 3.46 | inactive | -7.86 | 2.78 | – | inactive | inactive | – | inactive | – | inactive | – | – | – | – | –
4 | COCC(=O)N1CCC2(CCCN(c3cccc(-c4ccccc4)c3)C2)CC1 | > 11.4 | -22.8 | 15.8 µM (active) | 17 | -10.6 | > 46 | inactive | inactive | – | inactive | – | – | – | – | – | – | –
5 | Cn1cccc1C(=O)N1CCC2(CC1)CCN(c1ccccn1)CC2 | > 11.4 | -0.389 | 15.8 µM (active) | – | -4.58 | > 46 | inactive | – | – | inactive | – | inactive | – | – | – | – | –
6 | O=S(=O)(c1ccccc1)N1CCC2(CCCN(c3cccc(-c4ccccc4)c3)C2)CC1 | > 11.4 | 7.43 | inactive | -13.9 | -0.269 | > 46 | inactive | inactive | – | inactive | – | – | – | – | – | 3.98 µM (active) | –
7 | CCNc1ncc2nc(-c3ccc(OC)cc3)c(=O)n(-c3ccc(OC)cc3)c2n1 | > 11.4 | -16 | inactive | -5.13 | – | > 46 | inactive | inactive | – | inactive | > 9.22 | – | – | – | – | – | –
8 | Cc1nc2cnc(N(C)C)nc2n(C)c1=O | > 11.4 | -9.37 | 3.98 µM (active) | – | 0.339 | > 46 | inactive | inactive | – | inactive | > 9.22 | inactive | – | – | – | – | –
9 | COc1ccc(CNc2ncncc2-c2cccc(NS(C)(=O)=O)c2)c(OC)c1 | > 2.29 | -14.5 | 15.8 µM (active) | – | 17.9 | > 46 | inactive | inactive | – | inactive | > 46 | inactive | – | – | inactive | 0.251 µM (active) | –
10 | N#Cc1cccc(-c2nc3cnc(Nc4ccccc4)nc3n(C[C@H]3CCCO3)c2=O)c1 | > 11.4 | -18.6 | 2 µM (active) | -9.05 | – | > 46 | inactive | – | – | inactive | > 9.22 | inactive | – | – | – | – | –
11 | Cn1cc(-c2nc3cnc(Oc4ccccc4)nc3n(CCC#N)c2=O)c2ccccc21 | > 11.4 | 5.74 | 3.16 µM (active) | 7.14 | – | > 46 | inactive | inactive | – | inactive | > 9.22 | inactive | – | – | – | – | 3.16 µM (active)
12 | O=C(c1ccncc1)N1CCC2(CC1)CCN(c1ncccn1)CC2 | > 11.4 | -2.2 | 20 µM (active) | 11.7 | – | > 46 | inactive | – | 2.51 µM (active) | inactive | – | inactive | – | – | – | – | –
13 | O=C(c1cnccn1)N1CCC2(CC1)CCN(c1ccccc1)CC2 | > 11.4 | -3.01 | inactive | 9.49 | -24.3 | > 46 | inactive | – | – | inactive | – | – | – | – | – | inactive | –
14 | CC(C)NC(=O)N1CC[C@@]2(CCCN(C(=O)c3cccc(F)c3)C2)C1 | > 11.4 | -5.48 | inactive | 10.1 | – | > 46 | inactive | – | – | inactive | – | inactive | – | – | – | – | –
15 | O=C(Nc1cccc(F)c1)N1CCCC2(CCN(C(=O)c3cnccn3)CC2)C1 | > 11.4 | -5.64 | inactive | -3.4 | -5.83 | > 46 | inactive | inactive | – | inactive | – | – | – | – | – | – | –
